# Screens deposited in PubChem BioAssay by Broad Institute.
# This is a sample that favours compounds with a hit; in the whole collection about 3.7% have one here.
# rRNA inh HTS: reduced GFP signal of wild-type E. coli, primary screen, bacterial rRNA inhibitor project, GFP/RFP fluorescence, OD600, single point; E. coli WT GFP vs humanized-ribosome RFP mutants, 24 h; stronger effect = lower value; DMSO median 0, no signal -100; GFP signal change (wild-type ribosome), % (test concentration not listed); 1.6% of 350,000 active; AID 720706, 2013;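 active = significant combined selectivity score with lowered wild-type GFP, culture density cut under 30%, mutant RFP and density less affected; inactive = any of these conditions unmet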
# esBAF inh: Bmi1 luciferase reporter increase in mESCs, primary screen, esBAF inhibitor project, mouse ES cells, Bmi1 luciferase knock-in, single point. 2% of 350,000 active. reporter increase, % at 12.5 µM. 24 h; 100% = twice the neutral-well signal; in the data active = activation above about 40%; inconclusive = no clear call, values can overlap the other calls;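 note: 0% = median of the plate's neutral control wells and 100% = double that signal; a rise in the Bmi1 reporter signal indicates esBAF inhibition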
# Wnt bcat act: Wnt/beta-catenin pathway activators, primary screen, cell-based, plate reader, single point; AID 743398, 2014; Wnt/beta-catenin reporter cell assay, activator; activation, % at 9.35 µM; 1.2% of 300,000 active; in the data active = activation above about 30%, passing the limit was not always enough; inconclusive = no clear call, values can overlap the other calls;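 note: 0% = neutral control wells and 100% = positive control wells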
# MITF TRPM1 HTS: activators of MITF-driven TRPM1 promoter reporter, primary screen, cell-based, SK-MEL-5, luciferase, single point; activation, % at 12.5 µM; AID 588334, 2011; SK-MEL-5 TRPM1-promoter luciferase, 24 h; % of positive control, neutral wells = 0; 0.75% of 300,000 active;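 active = mean activation of at least 80% with every replicate also reaching 80%; inconclusive = mean reaches 80% but some replicate falls short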;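 note: 0% = neutral control wells and 100% = parthenolide positive control wells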
# AF4-AF9 inh: inhibitors of AF4 peptide binding to AF9, primary screen, biochemical, AlphaScreen, biotin-AF4 peptide, FLAG-AF9, single point; Protein AF-9 (Homo sapiens), P42568; inhibition, % at 10 µM; 0.47% of 350,000 active; AID 651704, 2012;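 active = every replicate reaching a set inhibition limit, whatever the replicate mean, cut at about 25% in these data; inconclusive = mean inhibition reaches that limit but some replicates miss it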;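 note: 0% = plate neutral control median and 100% = total signal loss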
# Target sequence (P42568 whole entry, looked up): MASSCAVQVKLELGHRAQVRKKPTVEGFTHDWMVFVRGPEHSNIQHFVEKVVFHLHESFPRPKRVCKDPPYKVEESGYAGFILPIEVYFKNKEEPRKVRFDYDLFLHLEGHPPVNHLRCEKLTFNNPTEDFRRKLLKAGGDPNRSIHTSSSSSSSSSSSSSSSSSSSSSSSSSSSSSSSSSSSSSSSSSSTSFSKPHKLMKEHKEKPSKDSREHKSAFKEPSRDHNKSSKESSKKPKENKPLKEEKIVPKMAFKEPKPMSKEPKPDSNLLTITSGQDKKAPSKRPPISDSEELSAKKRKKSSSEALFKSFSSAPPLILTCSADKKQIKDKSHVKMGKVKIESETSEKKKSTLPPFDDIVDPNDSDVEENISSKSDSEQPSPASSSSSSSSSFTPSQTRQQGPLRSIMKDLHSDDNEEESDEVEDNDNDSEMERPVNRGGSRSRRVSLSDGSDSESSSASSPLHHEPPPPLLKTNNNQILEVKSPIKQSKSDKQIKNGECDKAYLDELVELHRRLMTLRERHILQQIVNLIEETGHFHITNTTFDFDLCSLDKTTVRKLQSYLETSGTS
# * marks the source's active call; other numbers are inactive results; ? = inconclusive; · = no result given.
SMILES,rRNA inh HTS,esBAF inh,Wnt bcat act,MITF TRPM1 HTS,AF4-AF9 inh
CC1CCN(C(=O)c2ccc(-c3ccccc3Cl)o2)CC1,-55.7,?,44.4*,109.8*,7.0
Nc1cc2sc(-c3ccc(C(=O)O)cc3)nc2cc1Cl,-33.1*,·,-1.3,-10.7,-6.9
COc1cc(/C=C/C(=O)OCC(=O)N2CCCCCC2)ccc1OCC#N,-10.9,-2.9,-3.3,3.1,-0.7
O=C(COC(=O)c1ccc(O)cc1O)c1ccc2c(c1)OCO2,-4.7,63.5*,43.5*,45.1,-1.1
CCOc1ccccc1/C=C/C(=O)c1ccc(Cl)cc1,-26.9*,·,6.4,-5.9,9.5
COc1ccc(OC)c(C(C)NC(=O)C23CC4CC(CC(C4)C2)C3)c1 (configuration not stated),19.0,6.0,-2.2,-9.2,2.7
CCOC(=O)N1CCN(c2ccc(C(=O)c3ccccc3)cc2F)CC1,-44.7,55.7*,·,17.7,·
COc1ccccc1S(=O)(=O)N[C@H]1C=C[C@@H](CC(=O)N2CCN(C)CC2)O[C@H]1CO,0.9,-1.9,·,·,0.7
C[C@H](CO)N1C[C@H](C)[C@@H](CN(C)Cc2ccncc2)Oc2ccc(NC(=O)Nc3ccc4c(c3)OCO4)cc2C1=O,2.9,-5.6,·,·,-18.8
CCCc1cc(=O)oc2c3c(cc(OCC(=O)N[C@@H](CSC)C(=O)O)c12)OC(C)(C)CC3,5.4,2.2,0.7,1.2,-2.4
CO/N=C/C(C#N)=C/c1ccc(OC)cc1,-13.2,87.7*,9.0,45.8,-11.1
COc1ccc(S(=O)(=O)Nc2ccc3c(c2)C(=O)N([C@H](C)CO)C[C@H](C)[C@@H](CN(C)Cc2ccc(C(=O)O)cc2)O3)cc1,0.3,-2.2,·,·,-6.1
Cc1ccnc(NC(=O)c2ccc(S(=O)(=O)N3CCCCCC3)cc2)c1,-4.8,·,33.7*,83.5*,1.8
O=C(/C=C/c1ccco1)Nc1cccc(C(=O)Nc2ccccc2C(=O)O)c1,-4.2,-4.1,3.7,2.9,-7.9
Cc1cc(C(=O)COC(=O)C2=COCCO2)c(C)n1-c1cccc(F)c1,-8.2,54.7*,2.2,107.3*,8.0
CO[C@H]1CN(C)C(=O)c2cc(NS(C)(=O)=O)ccc2OC[C@H](C)N(CC2CCOCC2)C[C@@H]1C,-0.7,-10.3,·,·,-12.8
C[C@@H]1CN([C@@H](C)CO)C(=O)c2cc(NC(=O)c3ccncc3)ccc2O[C@H]1CN(C)S(=O)(=O)c1ccccc1,1.0,-2.9,·,·,-0.8
CC(=O)n1cc(/C=N/NC(=O)c2ccccc2O)c2ccccc21,-25.4*,?,12.3,48.7,-0.1
CO[C@H]1CN(C)C(=O)c2cc(NC(=O)C3CCOCC3)ccc2OC[C@H](C)N(CC2CC2)C[C@@H]1C,3.0,-2.9,·,·,-1.2
CCOC(=O)c1ccc(NC(=O)N2CCCCCC2)cc1,-7.6,16.5,36.6*,98.4*,-7.7
COc1ccc(-c2nnc(-c3ccc(N(C)C)cc3)o2)cc1,·,36.9,·,65.1,·
O=C(Nc1cccc(Cl)c1)Nc1ccc2nccnc2c1,-25.0,96.9*,-1.1,111.6*,-0.5
CC(=O)Nc1cccc(-c2csc(Nc3ccc(C)cn3)n2)c1,·,·,·,119.0*,·
O=C(O)c1ccc(-c2nnc(-c3cccc(Br)c3)o2)cc1,6.0,71.3*,12.5,63.9,3.1
COC(=O)c1ccc2c(=O)n(CC3CCCO3)c(SCC(=O)Nc3ccccc3OC)nc2c1 (configuration not stated),·,15.6,-3.8,·,·
SMILES,rRNA inh HTS,esBAF inh,Wnt bcat act,MITF TRPM1 HTS,AF4-AF9 inh
O=C(COc1ccc(N2C(=O)c3ccccc3C2=O)cc1)c1ccccc1,16.4,·,-5.3,4.2,-1.9
COc1cc(NC(=O)c2ccc([N+](=O)[O-])o2)ccc1NC(=O)c1ccco1,-21.7*,19.6,6.4,-83.5,0.6
C[C@@H]1CCCCO[C@H](CN(C)Cc2ccc3c(c2)OCO3)[C@H](C)CN([C@H](C)CO)C(=O)c2cc(N(C)C)ccc2O1,-2.8,-0.2,·,·,5.6
Cc1ccc(S(=O)(=O)N2CCC(C(=O)NNC(=O)c3ccncc3)CC2)cc1,6.9,0.7,0.8,-8.4,-8.1
O=C(Nc1ccc([N+](=O)[O-])cn1)c1ccc2c(c1)OCO2,7.0,·,14.4,49.3,-0.3
CCOc1ncccc1C(=O)Nc1cc(S(=O)(=O)N2CCOCC2)ccc1OCC(F)(F)F,8.5,-3.3,-2.7,-14.0,-3.6
COc1ccc2c3c(n(C)c2c1)[C@H](CO)N(CC1CC1)CC31CN(Cc2ccc(F)cc2)C1,2.3,·,·,·,30.6*
CC1Cc2ccccc2N1C(=O)c1ccc(N2CCCCC2)c([N+](=O)[O-])c1 (configuration not stated),-30.5*,·,-0.5,0.5,?
O=C1NC[C@@H](c2ccccc2)OC(=O)[C@H](Cc2ccc(F)cc2)C/C=C\C[C@H]1CC(=O)N(CCO)Cc1ccccc1,-6.6,-0.1,0.0,2.1,1.9
O=C(Cc1ccc(Cl)cc1)Nc1ccccn1,2.0,16.6,3.4,11.4,-0.6
O=C(Nc1ccccc1)Nc1cccc(Cl)c1,·,52.4*,·,54.7,·
CCC(C)[C@H](NC(=O)N1CCn2c1nc1ccccc12)C(=O)NCCc1ccc(OC)c(OC)c1 (some centres not stated),-19.6*,2.8,-0.2,-14.3,0.1
Cn1c(C(=O)NCCC2=CCCCC2)cc2c(=O)n3ccccc3nc21,·,44.1*,·,64.8,·
O=[N+]([O-])c1cccnc1N1CCN(c2ccccc2F)CC1,-34.5*,·,2.7,21.4,13.9
c1ccc(CNc2ncnc3c2ncn3C2CCCCO2)cc1 (configuration not stated),·,46.3*,19.2,68.1,·
CCCCc1cc(=O)oc2cc(C)cc(OCC(=O)Nc3cccnc3)c12,2.7,-7.5,-4.6,0.0,-1.0
COc1ccc(-c2noc(-c3csc([C@@H]4C[C@H](O)[C@@H](CO)O4)n3)n2)cc1OC,-7.2,37.3,13.2,·,-3.3
Cc1cc(NC(=O)c2ccc([N+](=O)[O-])o2)ccc1NC(=O)c1ccco1,·,·,?,-73.5,0.3
CC1Sc2ccc(S(=O)(=O)CCC(=O)NC(C)c3ccccc3)cc2NC1=O (configuration not stated),-1.8,-4.9,5.4,-3.6,2.5
CCC1CCCCN1C(=O)c1cc(-c2ccc(Cl)c(Cl)c2)on1 (configuration not stated),-13.7,24.4,·,42.4,·
Cn1cccc1/C=C1\SC(=Nc2cccc(O)c2)NC1=O,-19.9,?,29.4,62.1,25.1*
Nc1ccc(-c2nc3ccc(C(=O)O)cc3s2)cc1,-16.5,·,-15.5,-113.2,2.5
CCn1c(=O)c2cc(C(=O)N3CCN(C)CC3)sc2c2ccccc21,-6.2,-2.2,-0.8,5.7,-5.8
O=C1c2[nH]nc(-c3ccccc3O)c2C(c2ccccc2F)N1Cc1ccco1 (configuration not stated),·,-2.0,-0.7,-6.6,·
C=CCN1C2CCCC1CC(NC(=S)Nc1ccc(Cl)cc1)C2 (configuration not stated),4.7,·,38.9*,14.6,7.0
Cc1ccc(NC(=S)NC(=O)c2ccccc2)cc1NC(=S)NC(=O)c1ccccc1,12.2,28.2,9.2,-15.9,-2.2
CC(OC(=O)c1ccc(Cl)nc1)C(=O)Nc1ccc(S(=O)(=O)N2CCCC2)cc1 (configuration not stated),-3.2,-5.0,2.1,-0.3,-0.9
O=C(NN=Cc1cc(Br)c(O)c(Br)c1)c1ccccc1NS(=O)(=O)c1cccs1,-24.8*,-2.1,-1.9,6.1,0.8
Cc1nc2ccccn2c1C(=O)/C=C/c1ccc(F)cc1,·,100.4*,·,-10.2,·
CC1=C(O)C(=O)OC1c1c(Cl)cccc1Cl (configuration not stated),-28.9*,·,-2.5,·,-1.0
